# Screens (PubChem BioAssay)
# In the library only some 3.9% were active in any assay of this set; here they are far more common.
# NSD2 HMT inh: NSD2 histone methyltransferase inhibitors, primary screen, biochemical, AlphaScreen, single concentration, set 2; Histone-lysine N-methyltransferase NSD2 (Homo sapiens), O96028; NSD2 peptide methylation, 120 min; inhibition, % at 12.5 µM; 0.54% of 310,000 active; AID 743445, 2014; in the data active means inhibition above about 50%
# N-glyco inh: increase of ERlucT glycosylation luciferase signal, primary screen, N-linked glycosylation inhibitor project, D54 ERlucT cells, luminescence, set 2 | D54 ERlucT glycosylation luciferase reporter, 24 h; percent of 100 nM tunicamycin response | reporter increase, % at 12.5 µM | 0.23% of 360,000 active;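 active means mean luciferase reporter signal, scaled so untreated is 0 and the glycosylation-blocking control 100, at or above a set limit in every replicate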;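 further: luciferase carries N-glycosylation sites so blocking glycosylation raises the light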
# Casp6 inh: human caspase-6 inhibitors, primary screen, biochemical, VEID-R110 fluorescence, single point, set 2. inhibition, % at 12.5 µM. purified caspase-6, Z-VEID-R110 cleavage fluorescence. P55212. 0.53% of 350,000 active;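 active means mean inhibition across replicates at least about 35%, with every replicate also reaching that limit, limit read from the data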
# Target sequence (P55212 24-179 limits assumed): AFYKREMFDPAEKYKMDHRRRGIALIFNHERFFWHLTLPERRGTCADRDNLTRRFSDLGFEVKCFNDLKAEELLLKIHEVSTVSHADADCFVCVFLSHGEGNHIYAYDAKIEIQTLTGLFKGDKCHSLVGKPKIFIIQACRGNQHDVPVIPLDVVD
# Target sequence (P55212 194-293 limits assumed): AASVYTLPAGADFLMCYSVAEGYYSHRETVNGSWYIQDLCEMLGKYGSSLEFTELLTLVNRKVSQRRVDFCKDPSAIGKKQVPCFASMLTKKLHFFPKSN
# Mot1-301 SUMO: yeast Mot1-301 growth rescue at high temperature, primary screen, SUMOylation pathway inhibitor project, S. cerevisiae, ATP luminescence, 38.5C; S. cerevisiae Mot1-301 growth rescue; percent above DMSO median, 100 means doubled; growth rescue, % at 18.8 µM; 1% of 320,000 active; AID 2716, 2010;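 active means every valid replicate shows activation above 250% relative to neutral control wells; inactive means the rest, any valid replicate at or below 250%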
# ALR inh: inhibitors of human ALR sulfhydryl oxidase, primary screen, biochemical, H2O2 detection, HRP-luminol luminescence, single point; purified ALR, DTT oxidation; inhibition, % (concentration not given with the values); 3.8% of 290,000 active; AID 485317, 2010;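 active means mean replicate inhibition above about 79%, with every replicate also reaching it, limit read from the data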
# Target sequence (P55789 whole entry, looked up): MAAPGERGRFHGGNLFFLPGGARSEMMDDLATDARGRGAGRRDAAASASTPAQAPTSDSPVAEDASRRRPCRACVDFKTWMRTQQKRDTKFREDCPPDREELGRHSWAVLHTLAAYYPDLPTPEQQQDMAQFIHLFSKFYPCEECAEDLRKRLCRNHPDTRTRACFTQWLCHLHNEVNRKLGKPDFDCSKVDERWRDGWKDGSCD
# CDK5 inh: inhibitors of human CDK5/p35 kinase, primary screen, biochemical, single concentration | Cyclin-dependent kinase 5 (Homo sapiens) + Cyclin-dependent kinase 5 activator 1 (Homo … | Recombinant CDK5/p35, ADP-Glo luminescence, 60 min | inhibition, % at 10 µM | 0.01% of 330,000 active | AID 488839, 2010;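 active means highest replicate inhibition of at least 50% and at least 75% of replicates reaching 50%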
# Numbers stand for hits; – = inactive; · = not tested or not shown.
SMILES,NSD2 HMT inh,N-glyco inh,Casp6 inh,Mot1-301 SUMO,ALR inh,CDK5 inh
S=c1[nH]nc(Nc2cccc(Cl)c2)s1,–,–,–,–,99,–
O=C(C[C@H]1CC[C@@H]2[C@H](COC[C@@H](O)CN2C(=O)c2ccccc2F)O1)N1CCCCC1,·,·,–,·,·,·
COCCN=c1scc(-c2cccs2)n1/N=C(\C)c1ccco1,–,–,–,–,·,–
C[C@H](CO)N1C[C@H](C)[C@@H](CN(C)C(=O)Nc2ccc(C(F)(F)F)cc2)Oc2ncc(/C=C/c3ccccc3)cc2C1=O,·,·,47.7,·,·,·
Cn1c(Cc2ccccc2)nnc1SCC(=O)c1ccc(Br)s1,–,–,·,–,83,–
CC(C)NC(=O)Nc1ccc2c(c1)CC(=O)N([C@@H](C)CO)C[C@H](C)[C@@H](CN(C)CC1CC1)O2,·,·,–,·,·,·
Cc1cc(N2CCCC2)ccc1NC(=O)CN1C(=O)NC2(CCCCC2)C1=O,–,–,39,–,93,–
COc1ccc(S(=O)(=O)Cc2ccc(C(=O)NCCCN(C)c3ccccc3)o2)cc1,–,–,·,–,99,–
C[C@H](CO)N1C[C@H](C)[C@H](CN(C)C(=O)c2ccncc2)OCCCC[C@H](C)Oc2ccc(NS(=O)(=O)c3cn(C)cn3)cc2C1=O,·,·,–,·,·,·
Oc1c(C=NCc2ccncc2)sc2ccccc12,·,·,·,–,83,·
Cc1cc(OCC(=O)NNC(=S)NC(=O)c2cccs2)ccc1Cl,–,–,–,–,–,–
Cc1nnc(SCC(=O)c2ccc(S(=O)(=O)N3CCOCC3)cc2)n1-c1ccccc1,–,–,·,–,94,–
O=C(O)c1cc([N+](=O)[O-])c(Sc2nc3ccccc3[nH]2)c([N+](=O)[O-])c1,–,–,–,–,85,–
CCCC(=O)Nc1ccc2c(c1)nc1n2CCOC1,–,–,·,–,–,–
C/C=C(\C)C(=O)OC1c2c(ccc3ccc(=O)oc23)OC(C)(C)C1OC(C)=O (centres undefined),–,·,·,–,–,–
CCOc1ccc(C(=O)CC(Sc2ccc(C)cc2)C(=O)O)cc1 (centres undefined),–,–,–,–,95.5,–
COc1ccc(/C=N/n2c(-c3ccccc3)n[nH]c2=S)cc1,–,–,–,–,–,–
COc1ccc(-c2csc(NC3=NCCCCC3)n2)cc1,–,–,–,–,97.7,–
CCOC(=O)c1ccc(NC(=O)CSc2nccn2C)cc1,–,–,·,–,98.8,–
COCCNC(=O)COC(=O)CSCc1nc2ccccc2s1,–,–,·,–,98.2,–
COc1ccc(NC(=O)Nc2cccc3c2O[C@@H](CN(C)S(=O)(=O)c2ccccc2)[C@@H](C)CN([C@H](C)CO)C3=O)cc1,·,·,–,·,·,·
CO[C@H]1CN(C)C(=O)c2cc(NC(=O)NC3CCCCC3)ccc2OC[C@@H](C)N(C(C)=O)C[C@H]1C,·,·,–,·,·,·
CN1CCN(C(=O)C[C@H]2CC[C@@H](NC(=O)c3ccc4c(c3)OCO4)[C@@H](CO)O2)CC1,·,·,–,·,·,·
O=C(N/N=C\c1coc2ccccc2c1=O)c1ccco1,–,–,–,461,–,–
CCN(CC)c1ccc(NC(=O)CC2Oc3ccccc3NC2=O)c(C)c1 (centres undefined),·,–,–,–,98,–
SMILES,NSD2 HMT inh,N-glyco inh,Casp6 inh,Mot1-301 SUMO,ALR inh,CDK5 inh
COc1ccccc1N1CCN(C(=O)c2ccc(CSc3ccccc3)cc2)CC1,–,–,·,–,–,–
O=C(C1CCCN1S(=O)(=O)c1ccc(Cl)s1)N1CCc2ccccc2C1 (centres undefined),–,·,·,·,·,·
COCC(=O)Nc1ccc2c(c1)C(=O)N(C)C[C@@H](OC)[C@@H](C)CN(Cc1cc(F)ccc1F)[C@H](C)CO2,·,·,–,·,·,·
Cc1ccc(-c2nc(CSCC(=O)N3CCOCC3)c(C)o2)cc1,–,–,·,–,99.1,–
COc1ccc(N2CCN(C(=O)CN3CCN(C(c4ccccc4)c4ccccc4)CC3)CC2)cc1,–,–,·,–,–,–
C[C@@H]1CN([C@H](C)CO)C(=O)c2cccc(NC(=O)C3CCCCC3)c2O[C@@H]1CN(C)Cc1ccc2c(c1)OCO2,·,·,–,·,·,·
CSc1ccc(-c2nc(CSCC(=O)NCCCN3CCCC3=O)c(C)o2)cc1,–,–,–,–,95,–
COCCN=c1scc(-c2ccco2)n1/N=C/c1ccc(O)c(O)c1O,87,–,–,–,99,–
Cc1[nH]ncc1Nc1c(C(C)C)cccc1C(C)C,·,–,55,·,·,·
CC(C)(C)C1CCC(=NNc2nc3ccccc3[nH]2)CC1 (centres undefined),–,–,–,–,98.0,–
Cc1ccc(Nc2c(-c3ccccc3O)nc3ncccn23)cc1,–,–,–,–,98,–
O=c1[nH]c2ccccc2c2ccccc12,–,–,·,–,–,–
O=S(=O)(c1ccc(Cl)cc1)N1CCN(C2CCN(Cc3ccccc3)CC2)CC1,–,–,·,·,–,–
Cc1cccc(NCc2ccccc2O)c1C,–,–,·,–,99,–
COc1ccc(-c2csc3ncnc(NCCCO)c23)cc1,–,–,–,–,–,–
Cc1cc(C(=O)N2CCCC(N3CCN(c4ccc(F)cc4)CC3)C2)c(C)o1 (centres undefined),·,–,–,–,–,·
NCCc1ccc(O)c(O)c1,·,–,–,–,99,–
Cc1nnc(SCc2nnc(-c3cccs3)o2)n1C,–,–,–,·,–,–
CCOC(=O)c1c(C)oc2c1c(C=NC1CCS(=O)(=O)C1)c(O)c1ccccc12 (centres undefined),88,–,·,–,–,–
CO[C@@H]1CN(C)C(=O)c2cc(NC(=O)C3CCCCC3)ccc2OC[C@@H](C)N(Cc2nccs2)C[C@H]1C,·,·,–,·,·,·
O=P(c1ccccc1)(c1ccccc1)c1ccc(O)cc1,–,–,–,348.9,–,–
COCCNC(=O)c1nc2ccccc2s1,–,–,–,–,–,–
CC(C)c1ccc(NC2CCCN(C(=O)CCN3CCCC3=O)C2)cc1 (centres undefined),–,–,–,–,78,–
Cc1ccccc1-c1nc(CS(=O)(=O)CC(=O)NCCCN2CCCC2=O)c(C)o1,·,–,–,–,–,–
Cc1cccc([C@@H]2[C@@H]3C(=O)N(Cc4ccccc4)C(=O)[C@@H]3[C@]3(Cc4ccccc4)C(=O)N(c4cccc(F)c4)C(=O)N23)c1,·,33.5,–,–,–,–
